Reference: PubChem BioAssay AID1460 (National Center for Advancing Translational Sciences (NCATS), 2008)
Screen size: about 270,000 compounds; about 5,800 (2.1%) were called active. Roughly 16% stayed inconclusive and do not appear here. Calls come from the whole dose curve; as a rule, active = well fitted inhibition curve with a large enough effect; inconclusive = small, poorly fitted or top-dose-only effect; inactive = flat fitted curve, though single readings scatter. The entries come from a sample that favours actives as a whole.

These molecules were tested against Microtubule-associated protein tau (Homo sapiens) (UniProt P10636) (assay: qHTS for Inhibitors of Tau Fibril Formation, Thioflavin T Binding). Conditions: recombinant tau K18 P301L (four-repeat tau fragment), heparin-induced fibrillization, ThT fluorescence; series mostly up to 57.4 µM; activity, negative = inhibition: at the top concentration.
Source text: NIH Molecular Libraries Probe Production Network [MLPCN]
NIH Chemical Genomics Center [NCGC]
Assay Provider: Carlo Ballatore, University of Pennsylvania
The microtubule-associated protein tau is an abundant protein in the axons of neurons that stabilizes microtubules. With its ability to modulate microtubule dynamics, tau contributes directly or indirectly, to key structural and regulatory cellular functions. Particularly important is the influence tau exerts on axonal transport, which allows signaling molecules, trophic factors and other essential cellular constituents to travel along the axons. Under pathological conditions, tau becomes sequestered into insoluble aggregates called neurofibrillary tangles. This phenomenon is believed to have pathological consequences by promoting axonal transport deficits that ultimately lead to synaptic dysfunction and neuronal loss. To identify inhibitors of tau aggregation, a heparin-induced tau fibril formation assay was used that employed a recombinantly expressed fragment of tau, K18 (Q242-E372), bearing a P301L mutation (Gustke et al. 1994; Hong et al. 1998). This assay monitors tau fibrillization by Thioflavin T (ThT) fluorescence.
Gustke, N., B. Trinczek, et al. (1994). "Domains of tau protein and interactions with microtubules." Biochemistry 33(32): 9511-22.
Hong, M., V. Zhukareva, et al. (1998).
Li, W. and V. M. Lee (2006).
von Bergen, M., S. Barghorn, et al. (2001). "Mutations of tau protein in frontotemporal dementia promote aggregation of paired helical filaments by enhancing local beta-structure." J Biol Chem 276(51): 48165-74.
NCGC Assay Protocol Summary:
For screening, 2 uL/well human K18 P301L (15 uM unlabeled and 0.24 uM Alexa 594-labeled tau, final concentrations) in reagent buffer (100 mM sodium acetate pH 7) was dispensed into black solid 1536-well plates (Grenier) using a solenoid-based dispenser. Following transfer of 23 nL compound or DMSO vehicle by a pin tool, 2 uL/well heparin (20 uM final concentration) in reagent buffer was added and the plate centrifuged 15 s at 1000 RPM. Plates were incubated 6 hr at 37 C and then 1 uL/well ThT (30 uM final concentration) was added. After a 1 hr ambient incubation, the plates were read by an Envision (Perkin Elmer) to monitor ThT fluorescence (450/8 nm excitation and 510/23 nm emission).
Keywords: NIH Roadmap, MLPCN, MLI, MLSMR, NCGC, qHTS, tau, tauopathies, Alzheimer's disease, fibril, neurodegeneration, aggregation
% is set by controls: 0 for no effect and ±100 for the full control effect; potency is the fitted concentration of half-maximal effect.
Note: nearly all actives have a fitted effect of over 55% in size.

Sequence of Microtubule-associated protein tau (Homo sapiens) (P10636 561-689 P618L limits assumed): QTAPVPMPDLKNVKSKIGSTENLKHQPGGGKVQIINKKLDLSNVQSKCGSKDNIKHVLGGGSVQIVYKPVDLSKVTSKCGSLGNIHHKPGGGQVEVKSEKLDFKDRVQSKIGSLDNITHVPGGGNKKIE

activity, negative = inhibition, inactive:
CC(C)Oc1ccc(NC(=O)c2cc3ccccc3o2)cc1 -14.6%
Cc1cc(/C=N/n2cnnc2)c(C)n1-c1cccc(C(=O)O)c1 6.68%
COc1ccc(C2CC(=O)N(Cc3ccccc3C)c3c2c(C)nn3-c2nc(C)cc(C)n2)c(OC)c1 (stereo not given) 6.85%
O=[N+]([O-])c1cccc(-c2nnc3c4ccccc4c4ccccc4n23)c1 -15.2%
CCc1c(C)sc(NC(=O)/C=C/c2ccc3c(c2)OCO3)c1C(=O)OC 8.02%
Cc1cc(C)cc(-n2c(SCC(=O)NCC3CCCO3)nc3c([nH]c4ccccc43)c2=O)c1 (stereo not given) -15.4%
CCC1=NN2C(=N)/C(=C/c3cc(C)n(-c4ccccc4)c3C)C(=O)N=C2S1 -8.51%
COc1ccc(C(=O)Nc2onc3c2CCCC3)cc1 -16.8%
CCOC(=O)c1c(NC(=O)c2ccc(S(=O)(=O)N3CCCC(C)C3)cc2)sc2c1CCN(C(C)C)C2 (stereo not given) -15.9%
Cc1cccc(C(=O)N2c3nc(-c4ccco4)nn3C3(CCCCC3)[C@@H]3CCCC[C@@H]32)c1 -1.11%
Cc1ccc(Nc2c3c(nc4ccccc24)CCC3)cc1 -3.18%
CCS(=O)(=O)N1CCc2cc(C(=O)NCc3ccc(OC)cc3)ccc21 -4.87%
Cc1ccc(-n2ncc(C(=O)N(C)Cc3ccccc3)c2-n2cccc2)cc1 -13.8%
CC(C)c1ccc(NS(=O)(=O)c2ccc3[nH]cc(C(=O)NC4CCCC4)c(=O)c3c2)cc1 9.63%
O=c1cc(CSc2ncn[nH]2)[nH]c2ccc(F)cc12 -1.06%
CCOC(=O)c1c(C)nc2c(c1C)c(=O)oc1ccccc12 -1.22%
CCn1c2ccccc2c2nnc(N3CCN(c4cc(C)ccc4C)CC3)nc21 -1.08%
CCc1ccccc1NC(=O)c1sc2nc3c(cc2c1N)CN(Cc1ccccc1)CC3 -9.56%
Cc1ccc2c(c1)N(C(=O)CCC(=O)NCc1ccccc1F)CC(C)O2 (stereo not given) 3.16%
O=C(CSc1oc(-c2ccco2)nc1S(=O)(=O)c1ccccc1)c1ccc(Cl)cc1 -4.09%
Cc1cccc(C(=O)Nc2nnc(Cc3c[nH]c4ccccc34)s2)c1 -17.2%
COc1ccc2[nH]c3c(c2c1)CCN(C(=O)CCC1CCCC1)C3c1ccc(F)cc1 (stereo not given) -10%
CCN1CCc2nc(NC(=O)c3cc(F)c(F)cc3Cl)sc2C1 7.9%
O=C(NC(=S)Nc1ccc(S(=O)(=O)Nc2ncccn2)cc1)c1cccc(Br)c1 1.91%
COc1ccc(OC)c(NC(=O)CSC2=Nc3ccccc3C3=NC(CC(=O)NCCc4ccccc4)C(=O)N23)c1 (stereo not given) -3.76%
Cc1ccc(-c2csc(NC(=O)c3cccs3)n2)cc1 -12.4%
Cc1cccc(-c2nc(SCC(=O)Nc3cc(C)on3)c3c(=O)n(C)c(=O)n(C)c3n2)c1 -3.19%
COc1ccccc1CC(=O)Nc1ccc([N+](=O)[O-])cc1OC -15.6%
Cc1ccc(CNC(=O)CCc2c(C)nn(-c3ccc(N4CCCC4)nn3)c2C)cc1 -9.71%
CCOc1ccc(OCC)c(NC(=O)c2cc(C)nc3c2c(C)nn3-c2cccc(Cl)c2C)c1 -9.07%
COc1ccccc1NC(=O)Cn1cnc2ccc(S(=O)(=O)N3CCC(C)CC3)cc2c1=O 9.3%
CCC(C)NC(=O)C1c2ccccc2Oc2ccccc21 (stereo not given) -1.94%
O=C(Nc1nc2cc3c(cc2s1)OCCO3)c1cccc(S(=O)(=O)N2CCOCC2)c1 -8.31%
CCOC(=O)c1cnc2[nH]c3ccccc3n2c1=O 6.45%
CCOc1ccc(/C=N/NC(N)=S)cc1 -8.57%
COc1ccc(C(=O)Cc2cnn(-c3ccccc3)c2)c(O)c1 -15.8%
COc1ccccc1-c1noc(-c2ccc(NCc3ccccc3)c([N+](=O)[O-])c2)n1 -4.22%
COc1cc(C=O)c(Br)cc1OCC(=O)NCc1ccccc1 2.3%
COc1cccc(NC(=O)N(Cc2cn(C)c3ccccc23)C2CCCCCC2)c1 -18.6%
O=C(NC1CCCCC1)c1cc([N+](=O)[O-])ccc1N1CCOCC1 -5.97%
Cc1ccc(Cl)cc1NC(=O)CSc1nc2ccccc2nc1Cc1ccccc1 6.27%
OCCC1CN(Cc2ccccc2-c2ccco2)CCN1Cc1ccsc1 (stereo not given) -0.703%
CSc1ccccc1NC(=O)CN(C)CC(=O)Nc1ccc(Cl)cc1[N+](=O)[O-] -20.7%
COCCCNC(=O)c1ccc(NC(=O)c2nsc3ccccc23)cc1 -4.75%
Cc1cccc(-n2c(C)cc(/C=N\NC(=O)c3cccs3)c2C)c1 7.12%
CCOC(=O)c1cccc(NC(=O)c2cc(S(=O)(=O)N3CCCC(C)C3)cn2C)c1 (stereo not given) 3.72%
O=C(NC1CC(=O)N(c2ccccc2)C1)c1ccco1 (stereo not given) 4.55%
O=C(NC1CC(=O)N(c2ccc(F)cc2)C1)c1ccc(S(=O)(=O)N2CCCC2)cc1 (stereo not given) 1.5%
COc1ccc(C2C(=O)N(C3CCCCC3)CC(=O)N2Cc2ccccc2Cl)cc1OC (stereo not given) 2.26%
CCc1cccc(NC(=O)c2cnc(N3CCOCC3)c3ccccc23)c1 -10.2%
CCCOc1ccc(-c2cccc(NS(=O)(=O)c3ccccc3)c2)nn1 -11%
Cc1ccc(Nc2ccc(C(N)=O)cc2[N+](=O)[O-])cc1 -3.36%
COc1ccc(CCNC(=O)Cn2c(=O)cc(C(F)(F)F)c3c(C)nn(C)c32)c(OC)c1 -7.4%
COc1ccc(C(=O)Nc2nc(-c3ccc(S(=O)(=O)N4CCOCC4)cc3)cs2)cc1 -6.13%
O=c1cc(-c2ccccc2)nc(N2CCCCC2)[nH]1 0.526%
CC(=O)c1ccc(NC(=O)CSc2nc(-c3ccccc3F)nc3c2c(=O)n(C)c(=O)n3C)cc1 -4.07%
Cc1cc(C)cc(NC(=O)c2cnc3sc(N4CCCC4)nn3c2=O)c1 3.36%
COc1cccc(NC(=O)CSC2=Nc3ccccc3C3=NC(CC(=O)NC4CCCCC4)C(=O)N23)c1 (stereo not given) -7.37%
CN(C)c1ccc(/C=C/C(=O)c2ccc(C(C)(C)C)cc2)cc1[N+](=O)[O-] -1.69%
COc1cc(OC)c(NC(=O)c2nc(-c3ccncc3)no2)cc1Cl 15.5%
CCOC(=O)c1c(S(=O)(=O)N2CCCC(C(=O)NCc3cccc(C)c3)C2)c(C)n(C)c1C (stereo not given) 12%
COc1cc(NS(=O)(=O)c2ccc(N=Cc3c(C)[nH]n(-c4ccccc4)c3=O)cc2)nc(OC)n1 -9.16%
COc1cc(C2C(C(=O)OCCC#N)=C(C)NC3=C2S(=O)(=O)c2ccccc23)cc(OC)c1OC (stereo not given) 1.33%
CCCN(CCC)C(=O)C1CCCN(c2ncnc3c2nc2n3CCCCC2)C1 (stereo not given) -2.59%
CCCC(=O)Nc1ccc(C(=O)NCCCn2ccnc2)cc1 -11.2%
CC1CCCCN1CCCNC(=O)Cn1ncc2c([nH]c3ccccc32)c1=O (stereo not given) -18.3%
CCCCN(CC)CCCNC(=O)c1nn(C)c2c1CSc1ccccc1-2 -0.916%
Cc1ccc(-n2c(SCC(=O)c3ccccc3)nc3c([nH]c4ccccc43)c2=O)cc1 11%
COc1cc(CC(=O)N/N=C/c2ccccc2)c([N+](=O)[O-])cc1OC -7.85%
Cc1ccccc1OCCOc1ccc([N+](=O)[O-])cc1/C=N/n1cnnc1 -19.7%
CCCCN(CC)CCCNC(=O)c1nn(C)c2c1CS(=O)(=O)c1ccccc1-2 2.42%
C=CCNC(=S)N/N=C/c1ccc(C)s1 -16.9%
CCc1nnc2c3ccccc3nc(N3CCN(c4ccc(C)cc4C)CC3)n12 -13.5%
O=C(NCc1ccccc1)c1cccc(NC(=O)N2CCSc3ncccc32)c1 5.68%
COc1cc(CNC(=O)c2cc3n(n2)CCCN(Cc2cccc(F)c2)C3=O)cc(OC)c1OC -16.7%
Cc1ccc(C)c(Oc2c(C(F)(F)F)oc3c(CN4CCN(C)CC4)c(O)ccc3c2=O)c1 5.1%
COc1ccc(-c2csc(NC(=O)CCCc3cccs3)n2)cc1 -12.1%
COc1ccc(C/C(C)=N/NC(=O)c2cc(C)oc2C)cc1 -14.5%
CC(=O)N/N=C/c1cc2c(cc1[N+](=O)[O-])OCO2 4.29%
Cc1ccc(C)c(N2C(=O)N(Cc3c(F)cccc3Cl)c3ccccc3S2(=O)=O)c1 1.5%
N#C/C(=C\c1ccc(N2CCOCC2)o1)C(=O)N1CCOCC1 -14.6%

Potency, active:
CCc1cccc(C)c1Nc1c(-c2ccc(N(C)C)cc2)nc2ncccn12 14.1 µM
N#CCC(=O)N/N=C/c1ccc(SCC(=O)Nc2ccccc2)o1 25.1 µM
Cc1ccc(-c2csc(NNC(=O)c3ccccc3)n2)cc1 12.6 µM
COC/C=C/C1=CC2=CC(=O)C(C)(OC(=O)CCC(=O)OC)C(=O)C2=CO1 (stereo not given) 15.8 µM
Cc1cccc(COc2ccccc2/C=N/Nc2ccc([N+](=O)[O-])cc2)c1 3.16 µM
CCOC(=O)c1cnc2c(C)cc(C)cc2c1Nc1ccc(N2CCOCC2)cc1 11.2 µM
O=c1[nH]c2ccccc2n2c(-c3ccccc3)nnc12 10 µM
Cc1ccc(N=C2NC(=O)/C(=C/C=C/c3ccco3)S2)cc1C 4.47 µM
O=C(N/N=C/c1ccc(Cl)cc1)c1nc2ccc([N+](=O)[O-])cc2c(=O)[nH]1 15.8 µM
Cc1cc(C(=O)N/N=C/c2ccc(N3CCOCC3)cc2)c(C)o1 3.98 µM
CCOc1ccc(/C=N/Nc2nncc(-c3ccccc3)n2)cc1OC 2.24 µM
CCN1/C(=C/C(=S)Nc2ccccc2)Sc2ccccc21 3.55 µM
CCOC(=O)c1ccc(-c2ccc(/C=C(\C#N)C(=O)Nc3ccc(OCC)cc3)o2)cc1 1.41 µM
Oc1cc(O)c2c(c1)OC(c1ccc(O)c(O)c1)C(O)C2 (stereo not given) 14.1 µM
Cc1cccc(N=C2NC(=O)/C(=C/c3cn(C)c4ccccc34)S2)c1 11.2 µM
C/C(CC1CC(C)(C)OC1=O)=N/Nc1nc(-c2ccccc2)cs1 (stereo not given) 25.1 µM
CCN(CC)c1ccc2oc(=O)c(C)nc2c1 7.94 µM
CCN1CCc2c(C#N)c(NCc3ccccc3)nc(NCCO)c2C1 22.4 µM
CCOC(=O)c1cc2n(c1N)-c1ccccc1C2=O 14.1 µM
